# The panel holds about 79,000 compounds, 15% with a hit somewhere; the sample as a whole holds those more often. Unmarked numbers belong to inactive results. Active and inactive are the calls of the source. No stated cut-off is given here; in the data, active means growth inhibition above about 70%; inactive means the rest.
# What was measured:
# [1] = NCI Yeast Anticancer Drug Screen. Data for the mec2-1 strain (AID 157); conditions: S. cerevisiae mec2-1 strain, hits give high values
# Procedure, shortened: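 Strain: mec2-1 (DNA repair/cell cycle alteration). Compound exposure, then growth measured; inhibition expressed relative to vehicle.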
# [2] = NCI Yeast Anticancer Drug Screen. Data for the rad14 strain (AID 159);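 further: 0% = growth of vehicle-treated control cultures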; conditions: S. cerevisiae rad14 strain growth inhibition, hits give high values
# Procedure, shortened: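 DNA repair-defective yeast, compound-exposed; % growth inhibition derived by comparison with vehicle-treated controls.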
# [3] = NCI Yeast Anticancer Drug Screen. Data for the sgs1 mgt1 strain (AID 161);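 further: 0% = growth of cultures given vehicle only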; conditions: S. cerevisiae sgs1 mgt1 strain, hits give high values
# Procedure, shortened: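 Inhibition of yeast growth, normalised to vehicle-treated controls, is reported for a strain bearing genetic alterations in DNA damage repair.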
# [4] = NCI Yeast Anticancer Drug Screen. Data for the CLN2oe strain (AID 163);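 further: 0% = growth of vehicle-only control cultures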; conditions: S. cerevisiae CLN2oe strain, hits give high values
# Procedure, shortened: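 Growth of a genetically modified yeast strain is measured after compound exposure and compared with cultures given vehicle alone.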
# [5] = NCI Yeast Anticancer Drug Screen. Data for the cln2 rad14 strain (AID 165);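 further: 0% = growth equal to vehicle treated cultures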; conditions: S. cerevisiae cln2 rad14 strain, hits give high values
# Procedure, shortened: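 Compounds are applied to the cln2 rad14 yeast strain, and growth is then compared with that of vehicle-treated cultures to give inhibition.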
# [6] = NCI Yeast Anticancer Drug Screen. Data for the bub3 strain (AID 167); conditions: S. cerevisiae bub3 mutant strain, hits give high values
# Procedure, shortened: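 In this screen, a yeast mutant lacking normal mitotic checkpoint function is challenged with compound. Relative growth versus vehicle gives the inhibition value.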
# [7] = NCI Yeast Anticancer Drug Screen. Data for the wt2 strain (AID 169);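 further: 0% = growth of vehicle-treated yeast cultures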; conditions: S. cerevisiae wt2 strain growth inhibition, hits give high values
# Procedure, shortened: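 This strain belongs to a panel of yeast strains with defined genetic alterations in DNA damage repair or cell cycle control. Compounds are applied, and growth inhibition is measured against vehicle-treated cultures.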
# [8] = NCI Yeast Anticancer Drug Screen. Data for the mlh1 strain (AID 171);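 further: 0% = growth of vehicle-treated control cultures of the same strain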; conditions: S. cerevisiae mlh1 strain growth inhibition, hits give high values
# Procedure, shortened: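 Growth of the mutant yeast strain after compound exposure, expressed as inhibition relative to vehicle-only controls.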
# [9] = NCI Yeast Anticancer Drug Screen. Data for the mlh1 rad18 strain (AID 175); conditions: S. cerevisiae mlh1 rad18 strain growth inhibition, hits give high values
# Procedure, shortened: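 Read-out is yeast growth inhibition, calculated against vehicle-only controls. The compound was applied to a strain engineered with DNA damage repair alterations.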
# [10] = NCI Yeast Anticancer Drug Screen. Data for the rad52 strain (AID 147);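 further: 0% = growth of vehicle-treated control cultures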; conditions: S. cerevisiae rad52 mutant growth inhibition, hits give high values
# Procedure, shortened: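 Compounds are applied to a genetically defined yeast strain lacking normal DNA damage repair, and inhibition of growth is expressed relative to cultures given vehicle only.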
# [11] = NCI Yeast Anticancer Drug Screen. Data for the wt1 strain (AID 149);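 further: 0% = growth of vehicle-treated wt1 cultures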; conditions: S. cerevisiae wt1 strain (SPY 50644) growth inhibition, hits give high values
# Procedure, shortened: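 wt1 strain grown with compound or vehicle; inhibition taken from the growth difference.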
# [12] = NCI Yeast Anticancer Drug Screen. Data for the mgt1 strain (AID 153); conditions: S. cerevisiae mgt1 mutant growth inhibition, hits give high values
# Procedure, shortened: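 Strain: mgt1 yeast, one of a set carrying defined DNA damage repair or cell cycle control alterations. Compound-treated growth compared with vehicle.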
# [13] = NCI Yeast Anticancer Drug Screen. Data for the rad50 strain (AID 155);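 further: 0% = growth of vehicle-only cultures of the same strain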; conditions: S. cerevisiae rad50 strain growth inhibition, hits give high values
# Procedure, shortened: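 DNA repair mutant yeast, compound exposure, growth read-out; inhibition is taken relative to vehicle.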
# [14] = NCI Yeast Anticancer Drug Screen. Data for the sgs1 strain (AID 173);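 further: 0% = growth of vehicle-only control cultures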; conditions: S. cerevisiae sgs1 mutant, hits give high values
# Procedure, shortened: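 Growth of a yeast strain bearing a defined genetic alteration is measured after compound treatment. Inhibition is expressed relative to vehicle-only controls.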
# [15] = NCI Yeast Anticancer Drug Screen. Data for the rad18 strain (AID 177); conditions: S. cerevisiae rad18 mutant growth inhibition, hits give high values
# Procedure, shortened: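 Growth of the mutant yeast strain after compound exposure, normalised to vehicle-only cultures.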
# [16] = at 5.0 µM (retest, dose inferred, filed as 0.5)
# [17] = at 50.0 µM (retest, dose inferred, filed as 5.0)
structure (smiles),measurement,setting,value
O=C1C(Cl)=C(Cl)C(Cl)(Cl)C(Cl)C1(Cl)Cl (stereo not given),growth inhibition,[1]; at 100.0 µM,99% (active)
same,growth inhibition,[2]; at 1.2 µM,17%
same,growth inhibition,[2]; at 3.7 µM,25%
same,growth inhibition,[2]; at 11.0 µM,44%
same,growth inhibition,[2]; at 33.0 µM,99% (active)
same,growth inhibition,[2]; at 100.0 µM,99% (active)
same,growth inhibition,[3]; [16],30%
same,growth inhibition,[3]; [17],99% (active)
same,growth inhibition,[3]; at 50.0 µM,99.6% (active)
same,growth inhibition,[4]; at 1.2 µM,15%
same,growth inhibition,[4]; at 3.7 µM,38%
same,growth inhibition,[4]; at 11.0 µM,54%
same,growth inhibition,[4]; at 33.0 µM,99% (active)
same,growth inhibition,[4]; at 100.0 µM,99% (active)
same,growth inhibition,[5]; [16],9%
same,growth inhibition,[5]; [17],96% (active)
same,growth inhibition,[5]; at 50.0 µM,96.8% (active)
same,growth inhibition,[6]; at 1.2 µM,11%
same,growth inhibition,[6]; at 3.7 µM,28%
same,growth inhibition,[6]; [16],5%
same,growth inhibition,[6]; at 11.0 µM,59%
same,growth inhibition,[6]; at 33.0 µM,99% (active)
same,growth inhibition,[6]; [17],98% (active)
same,growth inhibition,[6]; at 50.0 µM,99.5% (active)
same,growth inhibition,[6]; at 100.0 µM,97% (active)
same,growth inhibition,[7]; at 1.2 µM,-14%
same,growth inhibition,[7]; at 3.7 µM,-6%
same,growth inhibition,[7]; at 11.0 µM,54%
same,growth inhibition,[7]; at 33.0 µM,100% (active)
same,growth inhibition,[7]; at 100.0 µM,99% (active)
same,growth inhibition,[8]; at 1.2 µM,12%
same,growth inhibition,[8]; at 3.7 µM,26%
same,growth inhibition,[8]; at 11.0 µM,66%
same,growth inhibition,[8]; at 33.0 µM,99% (active)
same,growth inhibition,[8]; at 100.0 µM,99% (active)
same,growth inhibition,[9]; [16],26%
same,growth inhibition,[9]; [17],99% (active)
same,growth inhibition,[9]; at 50.0 µM,99.4% (active)
O=C1c2c(O)cccc2-c2nn(CCNCCO)c3ccc(NCCNCCO)c1c23,growth inhibition,[10]; at 1.2 µM,17%
same,growth inhibition,[10]; at 3.7 µM,43%
same,growth inhibition,[10]; at 11.0 µM,73% (active)
same,growth inhibition,[10]; at 33.0 µM,81% (active)
same,growth inhibition,[10]; at 100.0 µM,87% (active)
same,growth inhibition,[11]; at 1.2 µM,8%
same,growth inhibition,[11]; at 3.7 µM,-2%
same,growth inhibition,[11]; at 11.0 µM,11%
same,growth inhibition,[11]; at 33.0 µM,2%
same,growth inhibition,[11]; at 100.0 µM,-4%
same,growth inhibition,[12]; at 1.2 µM,16%
same,growth inhibition,[12]; at 3.7 µM,11%
same,growth inhibition,[12]; at 11.0 µM,-3%
same,growth inhibition,[12]; at 33.0 µM,-10%
same,growth inhibition,[12]; at 100.0 µM,2%
same,growth inhibition,[13]; at 1.2 µM,26%
same,growth inhibition,[13]; at 3.7 µM,42%
same,growth inhibition,[13]; [16],27%
same,growth inhibition,[13]; at 11.0 µM,74% (active)
same,growth inhibition,[13]; at 33.0 µM,85% (active)
same,growth inhibition,[13]; [17],79% (active)
same,growth inhibition,[13]; at 50.0 µM,76.9% (active)
same,growth inhibition,[13]; at 100.0 µM,87% (active)
same,growth inhibition,[1]; at 1.2 µM,42%
same,growth inhibition,[1]; at 3.7 µM,29%
same,growth inhibition,[1]; [16],-25%
same,growth inhibition,[1]; at 11.0 µM,40%
same,growth inhibition,[1]; at 33.0 µM,10%
same,growth inhibition,[1]; [17],-14%
same,growth inhibition,[1]; at 50.0 µM,20.4%
same,growth inhibition,[1]; at 100.0 µM,39%
same,growth inhibition,[2]; at 1.2 µM,-3%
same,growth inhibition,[2]; at 3.7 µM,-2%
same,growth inhibition,[2]; at 11.0 µM,-21%
same,growth inhibition,[2]; at 33.0 µM,-13%
same,growth inhibition,[2]; at 100.0 µM,2%
same,growth inhibition,[3]; [16],1%
same,growth inhibition,[3]; [17],-2%
same,growth inhibition,[3]; at 50.0 µM,7%
same,growth inhibition,[4]; at 1.2 µM,26%
same,growth inhibition,[4]; at 3.7 µM,22%
same,growth inhibition,[4]; at 11.0 µM,21%
same,growth inhibition,[4]; at 33.0 µM,5%
same,growth inhibition,[4]; at 100.0 µM,18%
same,growth inhibition,[5]; [16],26%
same,growth inhibition,[5]; [17],14%
same,growth inhibition,[5]; at 50.0 µM,-7.2%
same,growth inhibition,[6]; at 1.2 µM,1%
same,growth inhibition,[6]; at 3.7 µM,-9%
same,growth inhibition,[6]; [16],-24%
same,growth inhibition,[6]; at 11.0 µM,-15%
same,growth inhibition,[6]; at 33.0 µM,-30%
same,growth inhibition,[6]; [17],-13%
same,growth inhibition,[6]; at 50.0 µM,-19.2%
same,growth inhibition,[6]; at 100.0 µM,-26%
same,growth inhibition,[7]; at 1.2 µM,-46%
same,growth inhibition,[7]; at 3.7 µM,-27%
same,growth inhibition,[7]; at 11.0 µM,-41%
same,growth inhibition,[7]; at 33.0 µM,-53%
same,growth inhibition,[7]; at 100.0 µM,-42%
same,growth inhibition,[8]; at 1.2 µM,29%
same,growth inhibition,[8]; at 3.7 µM,7%
same,growth inhibition,[8]; at 11.0 µM,15%
same,growth inhibition,[8]; at 33.0 µM,13%
same,growth inhibition,[8]; at 100.0 µM,21%
same,growth inhibition,[14]; at 1.2 µM,7%
same,growth inhibition,[14]; at 3.7 µM,5%
same,growth inhibition,[14]; at 11.0 µM,7%
same,growth inhibition,[14]; at 33.0 µM,11%
same,growth inhibition,[14]; at 100.0 µM,28%
same,growth inhibition,[9]; [16],-6%
same,growth inhibition,[9]; [17],-7%
same,growth inhibition,[15]; at 1.2 µM,13%
same,growth inhibition,[15]; at 3.7 µM,15%
same,growth inhibition,[15]; at 11.0 µM,-2%
same,growth inhibition,[15]; at 33.0 µM,9%
same,growth inhibition,[15]; at 100.0 µM,0%
